We go through 14 compounds from PubChem BioAssay.

Active and inactive are the calls of the source. Unless noted, the rule behind the calls is not given here.

Assay [1] relates to Wnt5a (protein binding on small-molecule microarray). The experiment in a line: small molecules binding Wnt5a protein – biophysical, small-molecule microarray, 635/667 nm fluorescence, primary screen (AID 1142).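 Note: fluorescence read at 667 nm with signal to noise per printed feature.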 The conditions noted are these: 635 nm fluorescence, higher = more signal.
Assay [2] can be described thus: ATP-based viability of Huh7 replicon cells – cell-based, CellTiter-Glo luminescence, basal, 48 h, cytotoxicity control for HCV replication inhibitor project, primary screen (AID 1143).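 Note: Huh7 hepatoma cells carrying a hepatitis C replication reporter with no stimulus; test concentration not given here.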 The conditions noted are these: higher = more signal, called active from +8 up or from −8 down.
Assay [3] can be described thus: Pseudomonas biofilm growth suppression – PAO1 strain, BacTiter-Glo luminescence, LB-PBS, primary screen (AID 1144). The conditions noted are these: P. aeruginosa PAO1 biofilm, 12 h, higher = more signal.
Assay [4] in a line: basal CRE-LacZ reporter activity in PC12 – cell-based, unstimulated, primary screen (AID 1145). To be noted: no forskolin, luminescence, 4.5 h, higher = more signal, called active from +8 up or from −8 down.
Assay [5] can be described thus: forskolin-driven CRE-LacZ activity in PC12 – cell-based, CRE-LacZ reporter, forskolin-stimulated, primary screen (AID 1146).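 Note: PC12 cells with 6xCRE LacZ reporter stimulated by forskolin 10 µM; beta-galactosidase reporter signal reflecting CREB driven transcription.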 The conditions noted are these: luminescence, 4.5 h, higher = more signal, called active from +8 up or from −8 down.
The target of assay [6] is Streptavidin (Streptomyces avidinii) (UniProt P22629). The experiment in a line: compounds binding control protein streptavidin – biophysical, small-molecule microarray, 635/667 nm fluorescence, artefact control for SMM compound annotation, primary screen (AID 1147).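 Note: signal reflects streptavidin binding to arrayed compounds as a control protein.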 To be noted: higher = more signal.
Sequence of Streptavidin (Streptomyces avidinii) (P22629 whole entry, looked up): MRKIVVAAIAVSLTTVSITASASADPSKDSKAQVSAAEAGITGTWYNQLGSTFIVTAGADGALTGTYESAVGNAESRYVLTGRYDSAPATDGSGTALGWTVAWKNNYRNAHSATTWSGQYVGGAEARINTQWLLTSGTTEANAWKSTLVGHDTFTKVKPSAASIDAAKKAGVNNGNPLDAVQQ
Assay [7] in a line: probe aInhba binding on compound microarray – biochemical, small-molecule microarray, 635/667 nm fluorescence, primary screen (AID 1148).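 Note: score merges 667nm spot fluorescence with signal-to-noise for antibody binding to printed compounds.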 To be noted: higher = more signal.
Assay [8] concerns the target Torsin-1A (Homo sapiens) (UniProt O14656). The experiment in a line: TOR1A wild-type binding on microarray – cell lysate, small-molecule microarray, lysate, 635/667 nm, primary screen (AID 1149). The conditions noted are these: COS7 hTOR1A-WT lysate, 635 nm fluorescence, higher = more signal.
For assay [9] the target is unchanged. The experiment in a line: torsin A mutant lysate binding on microarrays – cell lysate, small-molecule microarray, COS7 lysate, 635/667 nm fluorescence, primary screen (AID 1150).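 Note: score pools 667 nm emission and signal to noise measuring lysate protein binding.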 The conditions noted are these: COS7 hTOR1A mutant lysate, 635 nm fluorescence, higher = more signal.
Assay [10] concerns Sonic hedgehog protein (Shh). The experiment in a line: Sonic hedgehog microarray binding compounds – biochemical, small-molecule microarray, 635/667 nm fluorescence, primary screen (AID 1151).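 Note: Shh protein binding to compounds spotted on small-molecule microarray slides; score combines spot fluorescence intensity with signal-to-noise across triplicate slides.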 To be noted: 635 nm fluorescence, higher = more signal.

Sequence of Torsin-1A (Homo sapiens) (O14656 whole entry, looked up): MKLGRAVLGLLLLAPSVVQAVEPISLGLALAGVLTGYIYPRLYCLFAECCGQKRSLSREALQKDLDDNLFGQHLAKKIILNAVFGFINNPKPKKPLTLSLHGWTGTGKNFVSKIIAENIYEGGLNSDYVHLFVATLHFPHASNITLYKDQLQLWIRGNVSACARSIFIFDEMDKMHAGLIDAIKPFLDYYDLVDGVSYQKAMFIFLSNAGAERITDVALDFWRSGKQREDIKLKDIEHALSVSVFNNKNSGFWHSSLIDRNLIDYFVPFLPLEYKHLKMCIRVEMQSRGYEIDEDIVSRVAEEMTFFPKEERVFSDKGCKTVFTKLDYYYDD

Regarding `C=CCC(OC(C)=O)[C@@H]1[C@@H](N(Cc2cccc3ccccc23)C(=O)Cc2ccc(OC)cc2)c2cc(OCCCO)ccc2N1C(=O)c1ccc2ccccc2n1` (stereo not given in full), the composite z-score in assay [1] is 0.216; in assay [6], 1.05; in [7], 0.0569; in the assay with Torsin-1A (Homo sapiens) [8], -0.512; in the assay with Torsin-1A (Homo sapiens) [9], 0.0537; in assay [10], 0.524. Further, the z-score in [2] is -2.08 (inactive); in assay [3], -0.253 (inactive); in assay [4] it was -0.374 (inactive); in [5], 1.3 (inactive).
In the case of `C=C(C)[C@@H]1CC=C(C(O)C2C=CC3C(=O)N(c4ccccc4)C(=O)C3N2Nc2ccccc2F)CC1` (stereo not given in full), the composite z-score came out at 0.29 in [1]; 1.31 in [6]; 0.153 in assay [7]; 0.0552 in the assay with Torsin-1A (Homo sapiens) [8]; 0.77 in the assay with Torsin-1A (Homo sapiens) [9]; 0.27 in assay [10]. For the same compound, the z-score in assay [2] is 0.581 (inactive); in assay [3] it was -0.887 (inactive); in assay [4], 0.24 (inactive); in [5], 0.493 (inactive).
In the case of `COCCOC(=O)N1C(=O)[C@@]2(c3cc(C#CC4=CCCCC4)ccc31)[C@H](C(=O)N1CCCCCCC1)[C@H]1C(=O)O[C@H](c3ccccc3)[C@H](c3ccccc3)N1[C@@H]2c1ccc(O)cc1`, the composite z-score came to 0.278 in assay [1]; 0.0947 in assay [6]; 0.329 in assay [7]; 0.681 in the assay with Torsin-1A (Homo sapiens) [8]; 0.595 with Torsin-1A (Homo sapiens) [9]; 1.3 in assay [10]. Also, the z-score in [2] was -4.39 (inactive); in assay [3] it was -1.7 (inactive); in assay [4], -0.815 (inactive); in assay [5] it was 0.234 (inactive).
`CCOC(=O)c1ccc(NC(=O)O[C@H]2[C@H](OC(=O)Nc3ccc4c(c3)OCO4)[C@H](OC(=O)Nc3ccc4c(c3)OCO4)[C@@H](OC)O[C@@H]2CO)cc1`: the composite z-score in [1] came out at 0.662; in assay [6] it was 0.245; in [7], 0.386; in the assay with Torsin-1A (Homo sapiens) [8], 0.807; with Torsin-1A (Homo sapiens) [9], 0.505; in assay [10], 1.76. Further, the z-score in assay [2] was -2.23 (inactive); in [3] it was 1.55 (inactive); in assay [4], 0.0918 (inactive); in assay [5], -0.195 (inactive).
Regarding `[N-]=[N+]=NCc1ccccc1C[C@@]1(C(=O)N2CCOCC2)N=C(c2ccc(OCCCO)cc2)O[C@@H]1c1ccccc1`, the composite z-score in assay [1] was 0.464; in assay [6], 1.35; in [7], 0.0589; in the assay with Torsin-1A (Homo sapiens) [8], 1.19; with Torsin-1A (Homo sapiens) [9], 1.31; in [10], -0.796. Also, the z-score in assay [2] is -5.68 (inactive); in assay [3], -0.244 (inactive); in assay [4] it was 0.922 (inactive); in assay [5] it was -0.951 (inactive).
For the compound `O=C1OCC=C[C@H]2OC34C=CCN(Cn5nnc6ccccc65)C(=O)[C@H]3N(CCCO)C(=O)[C@@H]4[C@@H]12` (stereo not given in full), the composite z-score is -0.439 in assay [1]; -0.266 in assay [6]; -0.224 in assay [7]; 0.183 with Torsin-1A (Homo sapiens) [8]; -1.85 with Torsin-1A (Homo sapiens) [9]; 0.182 in [10]. For the same compound, the z-score is -2.27 (inactive) in [2], -1.17 (inactive) in assay [3], -0.887 (inactive) in assay [4] and -0.247 (inactive) in assay [5].
Take `O=C1OCCC/C=C\[C@H]2OC34C=CCN(CCN5CCOCC5)C(=O)[C@H]3N(CCCCCCO)C(=O)[C@@H]4C12` (stereo not given in full): the composite z-score is -0.089 in [1]; -0.215 in assay [6]; -0.0791 in assay [7]; 0.944 with Torsin-1A (Homo sapiens) [8]; -0.404 with Torsin-1A (Homo sapiens) [9]; 0.837 in assay [10]. In addition, the z-score in [2] was -0.129 (inactive); in [3], -1.18 (inactive); in assay [4] it was 0.325 (inactive); in assay [5] it was -0.0772 (inactive).
`Cc1ccc(S[C@]2(C(=O)NCC(F)(F)F)CC(=O)N(Cc3ccccc3)[C@@H]2c2ccc(CO)cc2I)cc1`: the composite z-score in assay [1] was 0.0543; in [6], -0.119; in [7], 0.0228; in the assay with Torsin-1A (Homo sapiens) [8], -0.565; with Torsin-1A (Homo sapiens) [9], -0.49; in assay [10] it was 0.237. Also, the z-score was -1.22 (inactive) in [2], 0.479 (inactive) in assay [3], -0.581 (inactive) in assay [4] and 1.83 (inactive) in [5].
For the compound `NCCCCCCNC(=O)[C@@H]1C[C@@H]2C(=O)N[C@@H](CCCCN)C(=O)N2[C@@H]1c1cccc(OCCO)c1`, the composite z-score is 0.57 in assay [1]; 0.125 in assay [6]; 0.094 in assay [7]; -0.324 in the assay with Torsin-1A (Homo sapiens) [8]; 1.2 with Torsin-1A (Homo sapiens) [9]; 1.5 in assay [10]. Moreover, the z-score is 0.0957 (inactive) in [2], -0.537 (inactive) in assay [3], -0.26 (inactive) in assay [4] and -0.119 (inactive) in assay [5].
Take `CCCCCCCCCCC(O)C1C=CC2C(=O)N(C)C(=O)C2N1NC(=O)OC(C)(C)C` (stereo not given): the composite z-score in assay [1] was -0.121; in assay [6], 0.548; in [7] it was 0.0198; with Torsin-1A (Homo sapiens) [8], -0.436; with Torsin-1A (Homo sapiens) [9], 0.0812; in assay [10], -0.813. The z-score in assay [2] was -3.15 (inactive); in assay [3], 0.918 (inactive); in assay [4], 0.632 (inactive); in assay [5] it was 0.584 (inactive).
Turning to `COCCOC(=O)N1C(=O)[C@@]2(c3cc(C#CCC(C(=O)OC)C(=O)OC)ccc31)[C@H](C(=O)N1CCc3cc(OC)c(OC)cc3C1)[C@H]1C(=O)O[C@H](c3ccccc3)[C@H](c3ccccc3)N1[C@@H]2c1ccc(OCCO)cc1`, the composite z-score in [1] was determined as 0.587; in assay [6] it was 0.523; in assay [7] it was 0.19; with Torsin-1A (Homo sapiens) [8], 0.817; with Torsin-1A (Homo sapiens) [9] it was 0.914; in assay [10], 1.73. Besides, the z-score was -0.0887 (inactive) in assay [2], -0.442 (inactive) in assay [3], 0.0653 (inactive) in assay [4] and -0.333 (inactive) in assay [5].
In the case of `C[N+](C)(C)CCCCCCNC(=O)[C@H]1C[C@H]2C(=O)NCC(=O)N2[C@H]1c1ccc(O)cc1`, the composite z-score was 0.119 in assay [1]; -0.337 in assay [6]; -0.354 in assay [7]; 0.261 in the assay with Torsin-1A (Homo sapiens) [8]; 0.349 with Torsin-1A (Homo sapiens) [9]; 2.09 in [10]. Further, the z-score in [2] is -0.274 (inactive); in assay [3] it was 0.0567 (inactive); in assay [4], -1.35 (inactive); in [5], 0.444 (inactive).
As for `C=C(CCCC)/C(=C/C[C@@H](OC(=O)c1ccncc1)c1ccccc1OCCO)c1cnc2ccccc2c1`, the composite z-score is 0.944 in assay [1]; 1.16 in assay [6]; 0.11 in [7]; 0.49 in the assay with Torsin-1A (Homo sapiens) [8]; -0.239 with Torsin-1A (Homo sapiens) [9]; 2.17 in assay [10]. Besides, the z-score in assay [2] was -2.5 (inactive); in assay [3], 0.207 (inactive); in [4], 10.3 (active); in [5] it was 0.689 (inactive).
For `COc1ccc(-c2nc(-c3ccccc3)c3c(c2C)CO[Si]3(C(C)C)C(C)C)cn1`, the composite z-score in [1] is 0.0934; in [6], 0.188; in assay [7], -0.0494; with Torsin-1A (Homo sapiens) [8], 0.14; with Torsin-1A (Homo sapiens) [9] it was -0.129; in [10], 0.848. The z-score was -0.483 (inactive) in [2], 0.338 (inactive) in assay [3], -0.607 (inactive) in assay [4] and 0.315 (inactive) in [5].
